Bioassay records (PubChem)
PfHsp90 set2 = inhibits growth of yeast expressing Plasmodium falciparum Hsp90 | S. cerevisiae expressing PfHsp90, BacTiter-Glo ATP, 48 h; yeast lacking PDR1 and PDR3 efflux regulators | inhibition, % at 9.4 µM | 0.32% of 310,000 active;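 active means every replicate shows inhibition above about 80%, whatever the replicate mean, limit read from the data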
tim23-1 inh = tim23-1 yeast growth inhibition. S. cerevisiae tim23-1 growth, BacTiter-Glo luminescence, 24 h. inhibition, % at 20 µM. 1.3% of 330,000 active. AID 463212;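 active means growth inhibition of the mutant yeast at or above 50%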;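 further: temperature-sensitive mutant grown at 25 °C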
TIM10 inh = growth inhibitors of TIM10 yeast strain; 1.4% of 330,000 active; AID 463195; inhibition, % at 10 µM; S. cerevisiae TIM10 strain growth, BacTiter-Glo luminescence, 24 h;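 active means inhibition of 40% or more at the single tested concentration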;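 further: wild-type TIM10 isogenic control strain grown at permissive 25 °C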
tim10-1 inh = tim10-1 yeast growth inhibition; S. cerevisiae tim10-1 ts strain growth, BacTiter-Glo, 24 h; inhibition, % at 20 µM; 2.2% of 330,000 active; AID 463190;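 active means inhibition of at least 40%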;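 further: mutant grown at 25 °C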
SKKanGAS inh = blocks kanamycin growth of S. pyogenes SKKanGAS strain | BacTiter-Glo, 6 h | 1.3% of 300,000 active | inhibition, % at 7.5 µM;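 active means mean replicate score, as percent of positive control median, at least 50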;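 further: strain carries kanamycin resistance gene driven by streptokinase promoter and grows in 40 µg/ml kanamycin; loss of luminescence reflects streptokinase promoter inhibition or plain growth inhibition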
NLRP3 yeast inh = blocks the NALP3 inflammasome reconstituted in yeast | 0.39% of 330,000 active | Yeast reconstituted NLRP3/ASC/caspase-1, beta-gal luminescence, 24 h | inhibition, % at 10 µM;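 active means inhibition of 50% or more; inactive means inhibition below 50%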
tim10 confirm = confirmation of TIM10 yeast growth inhibitors | shares compounds with TIM10 inh | S. cerevisiae tim10 strain growth, BacTiter-Glo luminescence, 24 h | inhibition, % at 10 µM | 63% of 4,600 active | AID 463215;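 active means inhibition of yeast growth at or above a set limit in either of two replicates at 10 µM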; further: this counterscreen used the strain with wild-type TIM10
Of the large screens only hits and unclear results are named; the others gave an inactive call (follow-up assays come after a bar, where shown). An excerpt weighted towards active compounds, which were near 4.6% of everything screened.

COCCn1c(C)cc(C(=O)COC(=O)c2c(C)nn(Cc3ccccc3)c2C)c1C	TIM10 inh 41 | tim10 confirm inactive
Cc1cc(C(=O)N/N=C/c2ccc([N+](=O)[O-])o2)c(C)o1	TIM10 inh 41 | tim10 confirm inactive
Cc1ccc(C(=O)COC(=O)c2cccs2)cc1	none
O=S(=O)(c1ccc2c(c1)OCCO2)N1CCN(Cc2ccccc2)CC1	TIM10 inh 43 | tim10 confirm inactive
Cc1cc(C)cc(C(=O)NC(CC(N)=O)c2ccc(N3CCN(c4ccccc4)CC3)c([N+](=O)[O-])c2)c1 (stereo unspecified)	TIM10 inh 49 | tim10 confirm inactive
COc1ccccc1C(c1nnnn1CCc1ccccc1)N1CCN(c2ccccc2)CC1 (stereo unspecified)	none
O=C(CSc1nnc(CNC(=O)c2c(F)cccc2F)o1)NCc1ccco1	none
CCOC(=O)Nc1csnn1	none
COc1ccc(/C=N/NC(=O)c2ccoc2C)cc1COc1ccc(Cl)cc1	TIM10 inh 51 | tim10 confirm inactive
CN(C1CCCCC1)S(=O)(=O)c1ccc(NC(=S)NC(=O)c2cccs2)cc1	TIM10 inh 51 | tim10 confirm 36
O=C(COc1cccc(OC(F)F)c1)Nc1ccc(SC(F)F)cc1	TIM10 inh 50 | tim10 confirm 39
CCOC(=O)CSc1nnc(-c2ccoc2C)n1-c1ccc(OCC)cc1	TIM10 inh 45 | tim10 confirm inactive
O=C(Nc1ccc(NC(=O)C2CCCCC2)nc1)c1cccs1	TIM10 inh 47 | tim10 confirm inactive
COc1ccc(Cc2nnc(NC(=O)c3ccccc3C)s2)cc1	none
O=C(CSCc1ccc(Cl)cc1)Nc1ccc(S(=O)(=O)N2CCCCCC2)cc1	TIM10 inh 41 | tim10 confirm inactive
Cc1ccc(C(=O)Nc2nnc(-c3ccc(C(C)(C)C)cc3)s2)cc1	none
COc1ccc(CCC(=O)OCC(=O)Nc2ccccc2OC(F)F)cc1OC	none
N#C/C(=C\c1ccc([N+](=O)[O-])o1)c1nc2ccccc2[nH]1	TIM10 inh 59 (no result: PfHsp90 set2) | tim10 confirm 66
Clc1ccc(-c2nc(/C=N/N3CCOCC3)c3ccccn23)cc1	none (no result: PfHsp90 set2)
O=C(Nc1ccc(Cl)cc1)Nc1ccc(Br)cn1	none
Cc1nn(-c2ccccc2)c(C)c1/C=N/NC(=O)c1ccc(F)cc1	none
C=CCNC(=S)N/N=C/c1ccc(-c2ccc(OC)cc2)o1	TIM10 inh 42 | tim10 confirm 36
COc1cccc(/C=N/NC(=O)CSc2ccccc2C)c1OC	none
CC(O)CNC12CC3CC(CC(C3)C1)C2 (stereo unspecified)	none
O=C(c1cc(Cl)ccc1[N+](=O)[O-])n1cnc2ccccc21	TIM10 inh 41 | tim10 confirm inactive
O=C(Cc1n[nH]c(=O)c2ccccc12)NC(c1ccccc1)c1ccccc1	none
O=C(Nc1ccc2c(c1)oc1ccccc12)c1ccncc1	TIM10 inh 43 | tim10 confirm 40
Cn1c(=O)n(C)c2cc(/C=C(/C#N)C(=O)NCc3ccco3)ccc21	TIM10 inh 43 | tim10 confirm 37
Clc1c(CSc2nc3ccccc3o2)nc2ccccn12	TIM10 inh 43 | tim10 confirm inactive
CCn1c(CCC(=O)N(C)CC(=O)Nc2cccc(F)c2)nc2cc(S(=O)(=O)N(C)C)ccc21	none
COc1ccc(C)cc1NC(=O)Nc1ccccc1	none
O=C1/C(=C\c2cccnc2)CCc2ccccc21	TIM10 inh 44 | tim10 confirm 40
O=C(N/N=C/c1ccccc1Br)c1cccc(S(=O)(=O)N2CCOCC2)c1	none (no result: SKKanGAS inh)
Cc1noc(C)c1NC(=O)Nc1cccc2c1O[C@H](CN(C)C(=O)NC1CCCCC1)[C@@H](C)CN([C@H](C)CO)C2=O	none (no result: SKKanGAS inh)
Clc1ccc(Cn2ccc(-c3ccc4c(c3)OCO4)n2)cc1Cl	TIM10 inh 40 (no result: PfHsp90 set2) | tim10 confirm 40
CCN(c1ccccc1)S(=O)(=O)c1ccc2c(c1)C(C)(C)C(=O)N2C	none
